Measured values: PMC4336329 (PLoS ONE, 2015)
About 2,200 (0.71%) of roughly 310,000 compounds showed an effect of 50% or more. Effects have a minus sign here. The sample as a whole holds a higher share of strong results than the screen did.

molecular target: human ether-à-go-go-related gene (hERG) potassium channel (human, UniProt Q12809); test: primary screen, population patch clamp on CHO cells stably expressing hERG; higher = less effect of the substance
Method: Briefly, Chinese hamster ovary (CHO) cells stably expressing the hERG channel were dislodged from tissue culture flasks and dispensed into PPC plates. […] During the recording, background leak currents were estimated by a 100 ms step to -80 mV from an initial holding potential of -70 mV and subtracted from the subsequent current measurement. The campaign was conducted in two phases using slight differences in recording protocol. In the first phase, the initial voltage pulse used a 100 ms step to -30 mV from a holding potential of -70 mV, a 2 s conditioning step to +25 mV, and a 2 s test step to -30 mV. During the second phase of the screen, the potential during the conditioning step was raised to +45 mV. In both phases of the campaign, a secondary voltage pulse was applied using the same parameters as the second phase initial pulse. The initial and secondary pulses were applied in the absence of compound, and upon application of 1 μM and 10 μM test concentrations. Small molecule effects on hERG current density were quantified by […].

Chain of human ether-à-go-go-related gene (hERG) potassium channel (Q12809 whole entry, looked up): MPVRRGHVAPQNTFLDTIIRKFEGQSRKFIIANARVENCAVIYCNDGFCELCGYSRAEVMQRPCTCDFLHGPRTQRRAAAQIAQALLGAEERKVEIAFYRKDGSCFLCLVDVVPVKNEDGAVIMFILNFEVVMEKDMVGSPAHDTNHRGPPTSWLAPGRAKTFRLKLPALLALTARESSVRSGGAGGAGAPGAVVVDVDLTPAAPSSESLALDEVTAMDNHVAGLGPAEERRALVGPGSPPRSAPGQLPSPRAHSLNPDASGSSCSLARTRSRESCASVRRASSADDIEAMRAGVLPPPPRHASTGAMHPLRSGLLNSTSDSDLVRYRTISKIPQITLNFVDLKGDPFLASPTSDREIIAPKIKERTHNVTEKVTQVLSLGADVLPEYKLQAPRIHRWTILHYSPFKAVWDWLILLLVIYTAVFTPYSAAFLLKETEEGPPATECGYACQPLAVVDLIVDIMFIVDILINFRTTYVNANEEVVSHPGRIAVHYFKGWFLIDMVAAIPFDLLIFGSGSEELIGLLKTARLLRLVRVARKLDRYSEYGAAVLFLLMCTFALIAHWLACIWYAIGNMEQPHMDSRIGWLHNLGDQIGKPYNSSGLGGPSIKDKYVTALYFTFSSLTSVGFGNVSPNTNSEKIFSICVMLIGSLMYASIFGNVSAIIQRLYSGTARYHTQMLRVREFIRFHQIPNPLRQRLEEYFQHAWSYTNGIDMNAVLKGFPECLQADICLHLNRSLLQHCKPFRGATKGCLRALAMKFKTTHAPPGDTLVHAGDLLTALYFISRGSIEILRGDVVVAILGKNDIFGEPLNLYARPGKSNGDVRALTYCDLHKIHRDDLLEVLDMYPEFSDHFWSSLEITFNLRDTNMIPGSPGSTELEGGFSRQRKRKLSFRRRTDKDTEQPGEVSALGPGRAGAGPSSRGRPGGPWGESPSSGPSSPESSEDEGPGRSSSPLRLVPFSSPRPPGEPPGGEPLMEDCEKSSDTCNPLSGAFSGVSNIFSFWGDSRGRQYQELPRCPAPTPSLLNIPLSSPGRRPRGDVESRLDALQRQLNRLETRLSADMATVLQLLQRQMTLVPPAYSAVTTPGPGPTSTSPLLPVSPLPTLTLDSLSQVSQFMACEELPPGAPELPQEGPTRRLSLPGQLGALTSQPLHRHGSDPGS

SMILES	hERG current change (%, negative = inhibition) at 1uM [%]
O=C(CN1CCN(c2ccc([N+](=O)[O-])cc2)CC1)Nc1ccccn1	-75.8
Cc1ccc(-c2cc(-c3ccccc3)cc(-c3ccccc3)[n+]2-c2ccc(C(=O)O)cc2)cc1.[O-][Cl+3]([O-])([O-])[O-]	7.88
O=C(/C=C/c1cccc(Br)c1)NC1CCN(Cc2ccccc2)CC1	-27.7
Clc1ccc2c(N3CCOCC3)ccnc2c1	0.204
COCCCn1c(SCC(=O)Nc2cccc(C)n2)nnc1-c1ccco1	-20.6
CCN(CC1CCCN(CCc2cccc(OC)c2)C1)C(=O)c1ccoc1 (centres unmarked)	-14.5
COCCCn1c(SCC(=O)Nc2ccc3c(c2)OCCO3)nnc1-c1ccoc1C	1.88
CC(=O)NCCC(=O)Nc1sc2c(c1-c1nc3ccccc3[nH]1)CCCC2	7.25
Cc1ccc(C(=O)Nc2cccc(C(=O)N3CCOCC3)c2)cc1	3.75
COc1ccc(C(CCNCc2ccc(N(C)C)cc2)c2ccccc2)cc1 (centres unmarked)	-56.4
CCC(=O)Nc1ccc2c(c1)nc(CCN1CCC(C)CC1)n2C	12.3
Cl.OC(COCc1ccc2c(c1)OCO2)CN1CCC(Cc2ccccc2)CC1 (centres unmarked)	-79.4
CCN1CCN(c2ccc([N+](=O)[O-])cc2C#N)CC1	-49.8
CCOC(=O)CSc1nc(CC)nc2ccccc12	4.2
Cc1ccc(Cl)c(OCC(=O)NC2CCN(Cc3ccccc3)CC2)c1	-93.9
COc1ccc(-c2cc3ccccc3n2CC(O)CN2CCOCC2)cc1 (centres unmarked)	2.37
CCCCNC(=O)/C(=C\c1ccc([N+](=O)[O-])o1)NC(=O)c1ccccc1	-6.47
[Cl-].c1ccc(C[n+]2cccc3c4ccccc4ccc32)cc1	-2.14
COc1ccc(-n2c(-c3ccc(Br)cc3)c[n+]3c2CCc2ccccc2-3)cc1.[Br-]	-90.6

SMILES	hERG current change (%, negative = inhibition) at 1uM [%]
CCOC(=O)c1ccc2c(c1)n(Cc1ccccc1)c(C)[n+]2CC.[O-][Cl+3]([O-])([O-])[O-]	1.03
Cc1ccc(N2CC(C(=O)N3CCN(C(=O)c4ccco4)CC3)CC2=O)cc1 (centres unmarked)	-45.8
CC(=O)Nc1ccc(S(=O)(=O)N2CCN(c3cc(C)nc4ncnn34)CC2)cc1	-9.05
O=C(/C=C/c1cccc(F)c1)NC1CCN(Cc2ccccc2)CC1	-51.4
CC1CCCCN1CCNC(=O)CCc1nnc2n(Cc3ccccc3)c(=O)c3ccccc3n12 (centres unmarked)	-8.67
Cc1cc(C)c2c(CN3CCN(Cc4ccc5c(c4)OCO5)CC3)cc(=O)oc2c1C	2.67
CC(C)CCn1c(CN2CCN(Cc3ccccc3)CC2)nc2c1c(=O)[nH]c(=O)n2C	-2.51
CCCCCc1cc(=O)oc2c(C(CCN3CCCCC3)c3cc(OC)c(OC)c(OC)c3)c(OC)cc(OC)c12 (centres unmarked)	-10.6
COc1ccc(-n2c(SCC(=O)N/N=C/c3ccccc3OCC(=O)O)nc3ccccc3c2=O)cc1	11.6
Cc1ccc(N(CC(O)CN2CCCCC2)S(=O)(=O)c2ccc(C)cc2)cc1 (centres unmarked)	12.8
Cc1cc(C(=O)N2CCCC(N3CCN(c4ccc(F)cc4)CC3)C2)no1 (centres unmarked)	-19.1
Br.CCOC(=O)c1c(CSC(=N)N)n(C)c2cc(Br)c(OC(C)=O)cc12	-36.7
CS(=O)(=O)N(Cc1ccco1)CC(O)Cn1c2ccccc2c2ccccc21 (centres unmarked)	15
C/C(N)=C(\C#N)C(=O)NCc1ccccn1	10.9
COc1ccc(N(CC(=O)NCc2ccc(Cl)cc2)S(=O)(=O)c2c(C)n[nH]c2C)cc1	1.42
Cc1ccc(Oc2cc(C#N)c(C#N)cc2-n2nnc3ccccc32)cc1C	7.63
Cc1ccc(Cn2ncc3c(NCCN(C)C)ncnc32)cc1	1.2
Cc1ccc(NC(=O)CN2CCC(C(=O)c3ccc(F)cc3)CC2)cc1	-50.1
Brc1cc2c(cc1Br)OCCOCCOCCO2	5.78

SMILES	hERG current change (%, negative = inhibition) at 1uM [%]
COc1ccccc1NC(=O)CN1CCN(CC(=O)Nc2ccc(F)cc2)CC1	-87.4
CCNc1nc(CSc2ccccc2)nc2sc(C)c(C)c12	6.57
Cc1ccc2c(c1)c(C)c(C)n2CC(O)Cn1nnc2ccccc21 (centres unmarked)	12.4
Cc1ccc(CS(=O)(=O)c2ncn[nH]2)cc1	21
CCOCCCn1c(=NC(=O)c2ccc(OC)c(OC)c2)c(C#N)cc2c(=O)n3cccc(C)c3nc21	-11
CC(NCC(=O)Nc1ccccc1C(=O)NC1CC1)c1ccc(F)cc1F (centres unmarked)	1.42
Cc1ccc2c(c1)N(CC(=O)Nc1ccccc1F)C(=O)CO2	17.1
Cc1ccccc1CNC(=O)Cc1ccccc1[N+](=O)[O-]	0.014
COCCCNC(=O)CN(c1cc(Cl)cc(Cl)c1)S(C)(=O)=O	8.12
CN(C)c1ccc(/C=C(\NC(=O)c2ccccc2)C(=O)NCc2ccncc2)cc1	4.78
F[B-](F)(F)F.OCCCCC[NH+]=c1cc(-c2ccccc2)oc2ccc(Cl)cc12	-86.1
N#CCC1c2ccccc2CCN1C(=O)Nc1ccc(C(F)(F)F)cc1 (centres unmarked)	-4.23
Cc1cccc(N2CCN(C(=O)Cn3nc(Cc4ccncc4)c4ccccc4c3=O)CC2)c1C	3.71
O=C(CC1SC(=Nc2ccccc2F)N(CCN2CCOCC2)C1=O)Nc1ccc(F)cc1F (centres unmarked)	1.58
CCOC(=O)C1(CCOc2ccccc2)CCN(Cc2ccc3nonc3c2)CC1	0.31
N#C/C(=C/c1ccc(-c2ccc(C(=O)O)c(Cl)c2)o1)C(=O)NCC1CCCO1 (centres unmarked)	10.3
Cc1ccccc1OCC(=O)N1CCC2(CC1)CC(=O)c1ccccc1O2	-10.3
CC(CCc1ccc(O)cc1)NCc1ccc(Br)cc1 (centres unmarked)	-66.8
